Reference: the supplement of paper PMC11732987, “Enantioselective OTUD7B fragment discovery through chemoproteomics screening and high-throughput optimisation” (Communications Chemistry, 2025)

Columns and labels:
Assay in all cases: log2 ratio of Biotin-Ahx-Ub-VS probe labelling (fragment/DMSO); higher = less target engagement (more negative = stronger competition), active = hit call of the paper (q ≤ 0.05, log2 ratio ≤ -1)
Conditions in all cases: compound concentration: 200 uM; treatment time: 3 h
[1] = molecular target: T1, OTUD6B (UniProt Q8N6M0)
T1 sequence (whole entry): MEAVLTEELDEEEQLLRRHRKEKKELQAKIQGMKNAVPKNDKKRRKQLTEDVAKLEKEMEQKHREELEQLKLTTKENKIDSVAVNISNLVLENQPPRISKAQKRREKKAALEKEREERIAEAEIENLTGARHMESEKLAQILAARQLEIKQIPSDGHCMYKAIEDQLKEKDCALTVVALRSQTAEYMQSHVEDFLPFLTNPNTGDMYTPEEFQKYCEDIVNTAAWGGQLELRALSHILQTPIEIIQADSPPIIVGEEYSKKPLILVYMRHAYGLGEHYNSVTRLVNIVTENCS
Outline: (§1)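 HEK293T lysate (495 µg per sample, in Tris/CHAPS/IGEPAL buffer with protease inhibitors) was exposed in triplicate for 3 h to fragment at 200 µM or to vehicle, then to Biotin-Ahx-Ub-VS at 0.5 µM final for 1 h. Labelled DUBs were enriched on NeutrAvidin, digested with LysC and trypsin, and analysed by diaPASEF LC-MS/MS. Spectronaut label-free quantities were normalised to the global median, and values are average log2 ratios of fragment over vehicle from an unpaired t-test. Only proteins with ≥2 unique peptides were used.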

[2] = molecular target: T2, OTUD7B (UniProt Q6GQQ9)
T2 sequence (whole entry): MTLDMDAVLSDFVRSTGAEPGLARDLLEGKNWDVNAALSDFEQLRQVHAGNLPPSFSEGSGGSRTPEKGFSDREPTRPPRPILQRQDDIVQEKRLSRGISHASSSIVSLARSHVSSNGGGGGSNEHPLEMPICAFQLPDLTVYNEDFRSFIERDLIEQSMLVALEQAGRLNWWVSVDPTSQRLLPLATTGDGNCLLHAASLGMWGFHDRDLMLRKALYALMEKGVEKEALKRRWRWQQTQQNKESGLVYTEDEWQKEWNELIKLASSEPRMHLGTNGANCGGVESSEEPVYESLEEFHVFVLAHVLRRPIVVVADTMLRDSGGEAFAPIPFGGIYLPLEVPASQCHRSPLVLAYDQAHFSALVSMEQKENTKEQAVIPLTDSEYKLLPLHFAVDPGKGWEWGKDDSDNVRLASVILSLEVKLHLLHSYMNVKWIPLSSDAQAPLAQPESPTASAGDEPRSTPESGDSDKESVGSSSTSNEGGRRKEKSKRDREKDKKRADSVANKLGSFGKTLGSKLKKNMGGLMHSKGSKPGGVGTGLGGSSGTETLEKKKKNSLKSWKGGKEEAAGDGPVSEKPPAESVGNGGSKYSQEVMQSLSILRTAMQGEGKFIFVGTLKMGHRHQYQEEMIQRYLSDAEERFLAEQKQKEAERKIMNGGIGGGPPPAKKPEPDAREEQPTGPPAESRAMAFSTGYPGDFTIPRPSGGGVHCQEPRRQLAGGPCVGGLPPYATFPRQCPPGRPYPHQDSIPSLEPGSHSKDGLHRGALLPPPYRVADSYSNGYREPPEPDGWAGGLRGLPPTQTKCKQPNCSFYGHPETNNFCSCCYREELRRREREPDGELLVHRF
Outline: as §1

[3] = molecular target: PRPF8 (UniProt Q6P2Q9)
Outline: as §1

[4] = molecular target: T3, PSMD7 (UniProt P51665)
T3 sequence (whole entry): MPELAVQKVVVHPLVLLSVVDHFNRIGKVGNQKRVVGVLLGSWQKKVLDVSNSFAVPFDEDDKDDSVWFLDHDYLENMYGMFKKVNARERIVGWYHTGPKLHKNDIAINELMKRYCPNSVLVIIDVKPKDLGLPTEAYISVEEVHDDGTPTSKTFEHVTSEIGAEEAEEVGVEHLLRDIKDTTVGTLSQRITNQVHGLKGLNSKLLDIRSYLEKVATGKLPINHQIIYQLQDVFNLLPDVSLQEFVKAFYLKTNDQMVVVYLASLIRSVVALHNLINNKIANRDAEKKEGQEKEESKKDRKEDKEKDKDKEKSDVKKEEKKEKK
Outline: as §1

[5] = molecular target: UCHL1 (UniProt P09936)
Outline: as §1

[6] = molecular target: T4, UCHL3 (UniProt P15374)
T4 sequence (whole entry): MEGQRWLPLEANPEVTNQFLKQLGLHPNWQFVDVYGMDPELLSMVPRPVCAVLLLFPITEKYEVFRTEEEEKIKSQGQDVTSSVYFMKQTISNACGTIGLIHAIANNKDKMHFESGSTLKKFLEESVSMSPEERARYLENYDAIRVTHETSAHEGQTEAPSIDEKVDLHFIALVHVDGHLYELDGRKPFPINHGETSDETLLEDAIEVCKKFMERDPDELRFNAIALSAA
Outline: as §1

[7] = molecular target: T5, UCHL5 (UniProt Q9Y5K5)
T5 sequence (whole entry): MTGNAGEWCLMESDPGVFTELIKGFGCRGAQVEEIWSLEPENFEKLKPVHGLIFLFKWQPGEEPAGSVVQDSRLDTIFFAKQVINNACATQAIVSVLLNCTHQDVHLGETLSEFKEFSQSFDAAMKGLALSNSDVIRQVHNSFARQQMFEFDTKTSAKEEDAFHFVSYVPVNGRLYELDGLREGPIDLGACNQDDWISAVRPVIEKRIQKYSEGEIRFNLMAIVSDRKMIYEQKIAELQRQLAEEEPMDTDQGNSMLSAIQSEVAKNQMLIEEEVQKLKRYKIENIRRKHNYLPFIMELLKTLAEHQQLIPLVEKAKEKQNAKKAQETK
Outline: as §1

[8] = molecular target: USP10 (UniProt Q14694)
Outline: as §1

[9] = molecular target: T6, USP15 (UniProt Q9Y4E8)
T6 sequence (whole entry): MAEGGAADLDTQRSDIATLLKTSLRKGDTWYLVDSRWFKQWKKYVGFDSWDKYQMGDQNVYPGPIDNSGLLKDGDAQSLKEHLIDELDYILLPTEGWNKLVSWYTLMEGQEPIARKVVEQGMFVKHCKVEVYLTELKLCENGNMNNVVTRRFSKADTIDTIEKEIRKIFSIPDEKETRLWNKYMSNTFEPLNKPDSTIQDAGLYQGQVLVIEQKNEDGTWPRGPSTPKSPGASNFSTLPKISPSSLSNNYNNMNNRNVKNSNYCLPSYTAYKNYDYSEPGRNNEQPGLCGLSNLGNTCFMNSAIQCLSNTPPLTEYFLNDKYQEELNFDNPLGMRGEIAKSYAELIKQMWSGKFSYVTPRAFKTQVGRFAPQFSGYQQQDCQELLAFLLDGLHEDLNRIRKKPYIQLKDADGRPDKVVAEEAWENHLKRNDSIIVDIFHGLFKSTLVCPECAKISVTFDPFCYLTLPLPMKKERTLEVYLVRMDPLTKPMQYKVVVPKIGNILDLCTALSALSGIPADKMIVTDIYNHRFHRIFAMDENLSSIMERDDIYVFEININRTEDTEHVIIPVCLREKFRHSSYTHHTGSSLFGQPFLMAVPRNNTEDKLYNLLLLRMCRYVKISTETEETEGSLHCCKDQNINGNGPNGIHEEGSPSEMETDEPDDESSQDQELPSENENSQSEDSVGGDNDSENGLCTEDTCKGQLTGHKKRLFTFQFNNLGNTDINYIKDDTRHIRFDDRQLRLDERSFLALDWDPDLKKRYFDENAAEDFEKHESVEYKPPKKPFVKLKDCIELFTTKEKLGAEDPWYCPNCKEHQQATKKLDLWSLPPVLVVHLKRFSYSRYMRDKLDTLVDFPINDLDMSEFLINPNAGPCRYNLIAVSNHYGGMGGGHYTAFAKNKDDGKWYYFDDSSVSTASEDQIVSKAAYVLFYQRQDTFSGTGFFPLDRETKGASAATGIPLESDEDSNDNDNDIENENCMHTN
Outline: as §1

[10] = molecular target: USP16 (UniProt Q9Y5T5)
Outline: as §1

Measured: log2 ratio of Biotin-Ahx-Ub-VS probe labelling

UCHL1, sequence (P09936 whole entry, looked up): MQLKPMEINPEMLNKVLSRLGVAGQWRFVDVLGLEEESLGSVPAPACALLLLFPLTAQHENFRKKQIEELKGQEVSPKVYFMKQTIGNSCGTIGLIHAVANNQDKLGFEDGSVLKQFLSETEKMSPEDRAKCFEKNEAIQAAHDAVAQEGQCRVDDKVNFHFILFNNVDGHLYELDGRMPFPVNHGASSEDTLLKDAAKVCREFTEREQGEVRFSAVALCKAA
USP10, sequence (Q14694 whole entry): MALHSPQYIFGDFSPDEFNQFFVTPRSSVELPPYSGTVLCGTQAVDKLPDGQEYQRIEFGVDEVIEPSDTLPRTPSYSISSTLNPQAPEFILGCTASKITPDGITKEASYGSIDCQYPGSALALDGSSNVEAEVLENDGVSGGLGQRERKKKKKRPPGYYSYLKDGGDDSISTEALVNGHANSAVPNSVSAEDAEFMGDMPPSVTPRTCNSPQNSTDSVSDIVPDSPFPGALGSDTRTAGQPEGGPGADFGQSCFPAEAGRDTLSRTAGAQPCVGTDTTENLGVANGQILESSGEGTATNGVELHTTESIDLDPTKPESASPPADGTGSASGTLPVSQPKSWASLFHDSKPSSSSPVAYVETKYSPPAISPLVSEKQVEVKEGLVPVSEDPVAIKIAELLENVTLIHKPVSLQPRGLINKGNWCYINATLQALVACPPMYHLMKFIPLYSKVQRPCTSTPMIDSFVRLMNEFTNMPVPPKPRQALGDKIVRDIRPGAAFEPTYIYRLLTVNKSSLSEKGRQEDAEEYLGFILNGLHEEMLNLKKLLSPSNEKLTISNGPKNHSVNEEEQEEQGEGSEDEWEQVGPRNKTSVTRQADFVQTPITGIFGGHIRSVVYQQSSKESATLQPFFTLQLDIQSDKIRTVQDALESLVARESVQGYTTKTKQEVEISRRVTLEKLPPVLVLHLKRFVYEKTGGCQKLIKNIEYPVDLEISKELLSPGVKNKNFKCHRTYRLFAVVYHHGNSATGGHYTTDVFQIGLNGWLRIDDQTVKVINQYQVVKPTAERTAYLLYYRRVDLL
USP16, sequence (Q9Y5T5 whole entry, looked up): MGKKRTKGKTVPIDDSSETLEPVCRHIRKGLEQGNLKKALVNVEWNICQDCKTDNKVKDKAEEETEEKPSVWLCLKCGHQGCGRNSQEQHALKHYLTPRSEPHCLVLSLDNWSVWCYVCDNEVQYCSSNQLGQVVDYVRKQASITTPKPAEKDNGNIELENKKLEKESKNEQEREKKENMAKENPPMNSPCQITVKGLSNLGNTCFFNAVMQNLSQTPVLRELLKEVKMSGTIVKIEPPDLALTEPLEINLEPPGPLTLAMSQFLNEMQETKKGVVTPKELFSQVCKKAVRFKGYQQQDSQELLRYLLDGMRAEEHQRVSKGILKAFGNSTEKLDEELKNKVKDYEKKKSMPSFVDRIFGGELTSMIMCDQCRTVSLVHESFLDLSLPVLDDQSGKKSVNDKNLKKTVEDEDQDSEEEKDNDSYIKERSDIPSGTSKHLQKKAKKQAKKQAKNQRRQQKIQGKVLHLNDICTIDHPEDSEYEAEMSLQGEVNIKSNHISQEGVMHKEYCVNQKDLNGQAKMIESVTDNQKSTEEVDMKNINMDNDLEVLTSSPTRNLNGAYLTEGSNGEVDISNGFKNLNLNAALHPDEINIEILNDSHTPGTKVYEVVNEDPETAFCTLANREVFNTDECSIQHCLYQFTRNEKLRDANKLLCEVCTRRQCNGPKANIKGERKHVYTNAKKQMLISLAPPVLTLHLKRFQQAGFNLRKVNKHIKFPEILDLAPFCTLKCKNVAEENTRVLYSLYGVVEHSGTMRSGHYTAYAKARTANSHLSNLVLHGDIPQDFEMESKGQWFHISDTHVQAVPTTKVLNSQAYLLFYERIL

CN1c2ccccc2C(NC(=O)CCl)CS1(=O)=O (stereo not given)
active: [2] -2.41 | [5] -1.69
inactive: [1] -0.0927 | [3] 0.0667 | [4] -0.189 | [6] 0.316 | [7] -0.387 | [8] 0.128 | [9] -0.212 | [10] -0.411
